The values that follow come from PubChem BioAssay (Tox21).

A short description of experiment [1]: cAMP Responsive Elements (CRE) small molecule antagonists, cell-based qHTS assay: qHTS cell viability counter screen (AID 2060913). Further: nearly all actives have a fitted effect of over 40% in size. The essentials: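 CRE-bla HEK293T cells (2,000/well, 18 h) given compound plus NKH477 0.25 uM final for 3 h at 37C; viability counter-screen by CellTiter-Glo luminescence in same wells after 30 min.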
(In general: Quantitative high-throughput screening tests each substance at several concentrations.)

Experiment [2] in a line: cAMP Responsive Elements (CRE) small molecule agonists, cell-based qHTS assay: qHTS cell viability counter screen (AID 2060914). Further: nearly all actives have a fitted effect of over 50% in size. The method, boiled down: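 Cells are seeded and incubated 18 h, treated with compounds in DMSO for 3 h, read for the bla reporter, then given CellTiter-Glo; luminescence is measured after 30 min at room temperature.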

Inconclusive results are not listed. More than one record can exist for a structure, and the calls need not agree. A number with no mark means an inactive call. Calls of active or inactive are those of the source. The call rests on the fitted dose curve; in most records, active means well fitted cell-killing curve with a large enough effect in the repeat runs; inconclusive means weak or mixed curves, or effect the other way; inactive means flat fitted curve, though single readings scatter.
On the % scale 0 is the no-effect control and ±100 the full control effect; potency means the concentration at half of the fitted maximal effect.

Consider `CCCCC/C=C\C/C=C\CCCCCCCC(=O)O`, for which the Potency result in experiment [1] and in experiment [2] was “inactive” each time.

For the compound `[Cl][In]([Cl])[Cl]`, the Potency entry in experiment [1] and in experiment [2] was “inactive” each time.

As to `NC(N)=Nc1nc(CSCC/C(N)=N/S(N)(=O)=O)cs1`, the Potency result in experiment [1] and in experiment [2] was “inactive” throughout.

Consider `CC(C)OC(=O)c1cc2c(OCC(O)CNC(C)(C)C)cccc2[nH]1` (stereo not given), for which the Potency result in experiment [1] and in experiment [2] was “inactive” throughout.

Consider `CCCCCCC(C)(C)C(=O)O`, for which the Potency entry in experiment [1] and in experiment [2] was “inactive” throughout.

Consider `O=C(O)c1c(Cl)ccc(Cl)c1Cl`, for which the Potency entry in experiment [1] and in experiment [2] was “inactive” each time.

For the compound `O=P(c1ccccc1)(c1ccccc1)c1ccccc1`, the Potency result in experiment [1] and in experiment [2] was “inactive” throughout.

Turning to `O=C1CCCCCO1`, the Potency entry in experiment [1] and in experiment [2] was “inactive” throughout.

`CCCCCCCCCCCCCOC(=O)CCSCCC(=O)OCCCCCCCCCCCCC`: in experiment [1], the viability change, negative = cytotoxic is 3.07% [at 18.9 µM]. In addition, the activity change, negative = cytotoxicity in experiment [2] was -4.92% [at 18.9 µM].

With `CN=C(N)NC(=O)Nc1c(C)cccc1C`, the Potency result in experiment [1] and in experiment [2] was “inactive” each time.

With `CN(C)CCN(C)CCN(C)C`, the Potency entry in experiment [1] is “inactive”.

Turning to `O=[Se](O)O`, in experiment [1], the Potency is 61.2 µM (active) and the viability change, negative = cytotoxic was 6.01% [at 18.9 µM]. For the same compound, in experiment [2], the Potency is 15.4 µM (active) and the activity change, negative = cytotoxicity was 25.7% [at 18.9 µM].

Turning to `CC(=O)c1ccc([N+](=O)[O-])cc1`, the Potency result in experiment [1] and in experiment [2] was “inactive” throughout.

Take `CCCCCC/C=C/C=O`: the Potency result in experiment [1] was “inactive”.

Regarding `CCCCC/C=C/CC1CC(=O)OC1=O` (stereo not given), the Potency result in experiment [1] and in experiment [2] was “inactive” throughout.
